This note sets out measurements from PubChem BioAssay (NCATS).

Inconclusive results are not listed. A number with no mark means an inactive call. The call rests on the fitted dose curve; in most records, active means well fitted cell-killing curve with a large enough effect; inconclusive means small, poorly fitted or top-dose-only effect; inactive means flat fitted curve, though single readings scatter.

This assay can be described thus: Cell Viability - LYMP2-018 (AID 985).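 Further: compound exposure lasted 24 hr at 37 °C; nearly all actives have a fitted effect of over 50% in size.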 Conditions: LYMP2-018 lymphoblastoid cells, viability (qHTS); series mostly up to 92.2 µM; activity change, negative = cytotoxicity: at the top concentration. The source says:
NIH Chemical Genomics Center [NCGC]
NIH Molecular Libraries Screening Centers Network [MLSCN]
National Institutes of Environmental Health Sciences [NIEHS]
National Toxicology Program [NTP]
We have developed a 1536-well cell-based assay for quantitative high throughput screening (qHTS) against a number of cell lines to determine in vitro cytotoxicity of small molecules. This particular assay uses a human lymphoblastoid cell line (LYMP2-018) purchased from Coriell Institute for Medical Research.
NCGC Assay Protocol Summary:
The CellTiter-Glo luminescent cell viability assay (Promega) is a homogeneous method to measure the number of viable cells in culture. The end point readout of this assay is based on quantitation of intracellular ATP, an indicator of metabolic activity, using the luciferase reaction. Luciferase catalyzes the oxidation of beetle Luciferin to oxyluciferin and light in the presence of ATP. The luminescent signal is proportional to amount of ATP present.
Using the CellTiter-Glo luminescent cell viability assay, the amount of cellular ATP was measured in the lymphoblastoid cell line with complete culture medium following compound treatment for 24 hours. The assay was performed in opaque white Kalypsys 1536-well plates. In the screen, tetraoctylammonium bromide was used as positive control. Library compounds were measured for their ability to cause acute toxicity in the cell line, as reflected by a decrease in intracellular ATP levels, in a concentration-dependent manner. […] AC50 values were determined from concentration-response data modeled with the standard Hill equation.
qHTS protocol for CellTiter Glo lymphoblastoid cellular assay
[Step] [Parameter] [Value] [Description]
1. Reagent; 5 uL; 2500 lymphoblastoid cells/well
2. Time; 5 hr; 37 C incubation
4. Controls; 23 nL; Tetraoctylammonium bromide 6.4pM to 92 uM
5. Time; 24 hr; 37 C incubation
6. Reagent; 5 uL; CellTiter Glo reagent
7. Time; 30 min; Room Temperature
8. Detection; Luminescence; Viewlux plate reader
Keywords: cell viability, cytotoxicity, lymphoblastoid cell line, luminescence, NTPHTS, NTPHTS_NCGC, NIEHS, DSSTox, MLSMR, MLSCN, NIH Roadmap, qHTS, NCGC
In the case of `CCCCCCC(=O)O`, the “activity change, negative = cytotoxicity” value is 2.15%.

With `c1ccc2c(c1)Oc1ccccc1S2`, the “activity change, negative = cytotoxicity” value is -12%.

`O=C(O[C@@H](C(=O)O)[C@@H](OC(=O)c1ccccc1)C(=O)O)c1ccccc1`: the “activity change, negative = cytotoxicity” value was -25%.

In the case of `C=Cc1ccccc1C=C`, the “activity change, negative = cytotoxicity” value was -5.1%.

With `CC(C)N=C=NC(C)C`, the “activity change, negative = cytotoxicity” value is -0.854%.

For the compound `Cc1ccc(Cl)cc1`, the “activity change, negative = cytotoxicity” value is 0.622%.

For the compound `CCCCCCCCC/C=C/CC1CC(=O)OC1=O` (stereo not given), the “activity change, negative = cytotoxicity” value was -12.2%.

Consider `O=C(O)c1ccc(CO)o1`, for which the “activity change, negative = cytotoxicity” value is -16.4%.

As to `Clc1ccc(Cl)c(Cl)c1Cl`, the “activity change, negative = cytotoxicity” value was -19.1%.

In the case of `C=Cc1ccccn1`, the “activity change, negative = cytotoxicity” value is -7.74%.

As to `Cc1ccc2ncccc2c1`, the “activity change, negative = cytotoxicity” value is 0.711%.

Regarding `O=Cc1ccc(CO)o1`, the “activity change, negative = cytotoxicity” value was 11.4%.

`CCCCCCCCN`: the “activity change, negative = cytotoxicity” value is -9.72%.

As to `CCc1ccccc1O`, the “activity change, negative = cytotoxicity” value is 1.58%.

In the case of `Nc1cccc2c(=O)[nH][nH]c(=O)c12`, the “activity change, negative = cytotoxicity” value is -18.6%.

As to `Cc1ccc(C)c(N)c1`, the “activity change, negative = cytotoxicity” value is -2.5%.

On to `CCNS(=O)(=O)c1ccc(C)cc1`, for which the “activity change, negative = cytotoxicity” value is -1.44%.

In the case of `CC(=O)c1nccs1`, the “activity change, negative = cytotoxicity” value was 6.37%.

`Nc1cccc(O)c1`: the “activity change, negative = cytotoxicity” value was -3.93%.

For `CC#N`, the “activity change, negative = cytotoxicity” value is -3.22%.

In the case of `CNC(=O)N(c1ccccc1)c1ccccc1`, the “activity change, negative = cytotoxicity” value was -2.36%.

On to `Nc1cc(Cl)c([N+](=O)[O-])cc1O`, for which the “activity change, negative = cytotoxicity” value was -7.18%.

Consider `O=[N+]([O-])c1ccc2nc[nH]c2c1`, for which the “activity change, negative = cytotoxicity” value was -11.7%.

For the compound `O=C(Cl)c1cccc([N+](=O)[O-])c1`, the “activity change, negative = cytotoxicity” value is 5.43%.

Regarding `O=C(O)c1ccc(Cl)cc1Cl`, the “activity change, negative = cytotoxicity” value was -10.7%.

Take `O=P(O)(OCc1ccccc1)OCc1ccccc1`: the “activity change, negative = cytotoxicity” value is 0.108%.

In the case of `CC(=O)c1ccccc1[N+](=O)[O-]`, the “activity change, negative = cytotoxicity” value is -12.6%.

Regarding `NC(=O)c1cccc([N+](=O)[O-])c1`, the “activity change, negative = cytotoxicity” value is -13.9%.

Regarding `Nc1ccc(F)cc1F`, the “activity change, negative = cytotoxicity” value was -8.52%.

Regarding `NC(=S)NNC(N)=S`, the “activity change, negative = cytotoxicity” value is -21.5%.

As to `CC(=C/C=C/C(C)=C/C=C/C=C(C)/C=C/C=C(C)/C=C/C(=O)O)/C=C/C(=O)O`, the “activity change, negative = cytotoxicity” value is -13.5%.

Regarding `CC(C)=CCl`, the “activity change, negative = cytotoxicity” value was -8.72%.

With `COCCOC(=O)c1ccccc1C(=O)OCCOC`, the “activity change, negative = cytotoxicity” value was -14.9%.

Consider `CNC(=O)c1ccccc1`, for which the “activity change, negative = cytotoxicity” value was -7.53%.

For `O=C(O)c1ccccc1C(=O)O`, the “activity change, negative = cytotoxicity” value is -17.2%.

In the case of `Nc1cccc(S(=O)(=O)O)c1`, the “activity change, negative = cytotoxicity” value was 10.3%.

Consider `Cc1cc(C)c(N)cc1C`, for which the “activity change, negative = cytotoxicity” value is -7.23%.

As to `CC(C)CO`, the “activity change, negative = cytotoxicity” value is -4.57%.

Take `C=CCOC(=O)CCCCCCCC`: the “activity change, negative = cytotoxicity” value is -4.25%.

Take `CCOC(=O)C(C)C(C)=O` (stereo not given): the “activity change, negative = cytotoxicity” value was -7.92%.
